In all, about 350,000 compounds went through this assay and about 2,300 (0.66%) were called active. The list comes from a sample in which actives are over-represented; it also holds similar structures and randomly drawn compounds. A number with no mark means an inactive call.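 Rule for the calls: active = mean inhibition of at least 50% after viability correction, with every replicate also passing that limit; inconclusive = mean reaches 50% but only one of two replicates passes; inactive = the rest.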
Assay: EWS/Fli-driven NR0B1 reporter inhibitors, primary screen, A673 cells, NR0B1 luciferase, luminescence, MLPCN library (AID 651661);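 note: firefly luciferase signal divided by Alamar Blue viability fluorescence both relative to DMSO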
Conditions: viability-normalised, at 12.6 µM, stronger effect = higher value

In order of rising inhibition:
1. CCCNC(=O)c1c(Cl)cnn1-c1ccc(C)cc1  -130%
2. Cc1ccc(C(=O)Nc2nc3ccc(Cl)cc3s2)o1  -92.8%
3. COc1ccccc1-c1ccc2n(c1=O)C[C@@H]1[C@@H](CO)[C@H](C(=O)NCc3ccccc3Cl)N[C@H]21  -17.8%
4. C[C@H]1CN([C@@H](C)CO)C(=O)c2cc(/C=C/c3ccccc3)cnc2O[C@@H]1CN(C)C(=O)NC1CCCCC1  -13.4%
5. CCCn1nc(C(=O)Nc2ccc3nc(C)sc3c2)c2ccccc2c1=O  -12%
6. Cc1ccc(-c2nn(-c3ccccc3)cc2/C=C2\SC(=S)N(CCCCCC(=O)O)C2=O)o1  -10.8%
7. Cc1cccc(-n2ncc3c(=O)[nH]c(SCC(=O)Nc4cc(C)on4)nc32)c1  -9.98%
8. COc1ccc2c3c([nH]c2c1)[C@@H](CO)N(C(=O)CN1CCOCC1)CC31CCN(C)CC1  -7.25%
9. N#Cc1ccc(-c2ccc([C@H]3[C@H](CO)N4C(=O)CN(C(=O)Cc5ccccc5)C[C@@H]34)cc2)cc1  -6.19%
10. CC(C)c1cc(C(=O)NC2CCCCCC2)c2ccccc2n1  -3.93%
11. Cc1ccc(S(=O)(=O)Nc2ccc3c(c2)C(=O)N([C@@H](C)CO)C[C@H](C)[C@@H](CN(C)CC2CC2)O3)cc1  -3.89%
12. CC(=O)Nc1ccc2nc(NC(=O)CS(=O)(=O)c3ccc(F)cc3)sc2c1  -3.37%
13. COc1cccc(NC(=O)C[C@@H]2CC[C@H]3[C@@H](COc4ccc(NC(=O)C5CCC5)cc4C(=O)N3C)O2)c1  -3.34%
14. C[C@H]1CN([C@@H](C)CO)C(=O)c2c(c3ccccc3n2C)-c2ccccc2CO[C@H]1CN(C)C(=O)Nc1ccc(F)cc1  -3.34%
15. CCNC(=O)C[C@@H]1CC[C@@H]2[C@@H](COc3ccc(NC(=O)Nc4ccccc4F)cc3C(=O)N2C)O1  -3.28%
16. O=C(C1CCCC1)N1CC(=O)N2[C@H](C1)[C@@H](c1ccc(-c3ccccc3F)cc1)[C@@H]2CO  -3.17%
17. O=C1/C(=C/c2ccc(F)cc2)SC(=S)N1CCCC(=O)N1CCCCC1CCO (stereo not given)  -2.88%
18. C[C@@H]1CN([C@@H](C)CO)S(=O)(=O)c2ccc(-c3ccc(C(=O)N(C)C)cc3)cc2O[C@@H]1CN(C)C(=O)Cc1ccccn1  -2.65%
19. CO[C@H]1CN(C)C(=O)c2ccc(NS(C)(=O)=O)cc2OC[C@@H](C)N(Cc2ccccc2)C[C@H]1C  -2.52%
20. COc1ccc(Cn2c(=S)[nH]c3cc(C(=O)N4CCCCC4)ccc3c2=O)cc1  -2.4%
21. Cc1ccc(S(=O)(=O)N(C)C[C@@H]2Oc3c(NC(=O)c4ccncc4)cccc3C(=O)N([C@@H](C)CO)C[C@@H]2C)cc1  -2.33%
22. Cc1ccc2[nH]c(=O)c(CC(=O)O)c(-c3ccccc3)c2c1  -1.99%
23. O=C(C[C@@H]1C[C@@H]2c3cc(NS(=O)(=O)c4ccc(F)cc4)ccc3O[C@@H]2[C@@H](CO)O1)N1CCOCC1  -1.95%
24. C[C@H](O)C#Cc1ccc2c(c1)O[C@@H](CN(C)CC1CCCC1)[C@H](C)CN([C@@H](C)CO)S2(=O)=O  -1.43%
25. COc1ccc(-c2nc(CCNC(=O)c3ccc(Br)o3)cs2)cc1  -1.15%
26. COc1ccc2c3c(n(C)c2c1)[C@@H](CO)N(CC1CC1)CC31CN(C(=O)Nc2c(C)noc2C)C1  -1.03%
27. COCC(=O)N1CC(=O)N2[C@H](CO)[C@@H](c3ccc(C#CC4CCCC4)cc3)[C@H]2C1  -0.851%
28. COc1ccc(CNC(=O)C[C@@H]2C=C[C@@H](NC(=O)c3ccc4c(c3)OCO4)[C@@H](CO)O2)cc1  -0.519%
29. O=C([C@H]1[C@H](CO)[C@H]2Cn3c(cccc3=O)[C@@H]1N2Cc1cocn1)N1CCCCC1  -0.44%
30. COCC(=O)Nc1ccc2c(c1)OC[C@@H](C)N(C(=O)c1cnccn1)C[C@H](C)[C@@H](OC)CN(C)C2=O  -0.326%
31. COCC(=O)Nc1ccc2c(c1)C(=O)N(C)C[C@@H](OC)[C@@H](C)CN(CC1CCCCC1)[C@@H](C)CO2  -0.183%
32. O=C(C1CC1)N1CC(=O)N2[C@H](CO)[C@@H](c3ccc(-c4ccccc4F)cc3)[C@@H]2C1  -0.073%
33. C[C@H]1CN([C@@H](C)CO)C(=O)c2cccc(NS(=O)(=O)c3ccc(F)cc3)c2O[C@@H]1CN(C)C  1.9%
34. CCNC(=O)[C@H]1[C@H](CO)[C@H]2Cn3c(ccc(-c4cccc(OC)c4)c3=O)[C@H]2N1Cc1nccs1  2.22%
35. C[C@H]1CN([C@@H](C)CO)C(=O)c2ccccc2-c2ccccc2CO[C@@H]1CN(C)C(=O)CCN(C)C  2.93%
36. COc1ccc(NC(=O)N[C@@H]2C=C[C@H](CC(=O)NC3CCC3)O[C@@H]2CO)cc1  3.89%
37. CNC[C@H]1Oc2cc(C#CC3CCCC3)ccc2S(=O)(=O)N([C@H](C)CO)C[C@@H]1C  3.9%
38. C[C@@H]1CN([C@@H](C)CO)C(=O)c2cc(NS(=O)(=O)c3cn(C)cn3)ccc2O[C@@H](C)CCCCO[C@@H]1CN(C)Cc1ccncc1  4.01%
39. CCC(=O)Nc1ccc2c(c1)C(=O)N(C)C[C@H](OC)[C@@H](C)CN(C(=O)c1cnccn1)[C@@H](C)CO2  4.08%
40. O=C(NC[C@H]1CC[C@H]2[C@H](CN2Cc2cccc(Cl)c2)O1)C1CC1  5.25%
41. O=C(C[C@H]1C[C@@H]2c3cc(NC(=O)c4cccnc4)ccc3O[C@@H]2[C@@H](CO)O1)NCc1ccccc1F  6.33%
42. O=C(Nc1ccc(F)cc1)N[C@@H]1CC[C@H](CC(=O)N2CCCCC2)O[C@H]1CO  6.37%
43. CC(C)C(C)NC(=O)COc1nc2ccccc2nc1N(C)C1CCCCC1 (stereo not given)  6.59%
44. CCN(CC)CCCNC(=O)c1cc2c(=O)[nH]c3ccc(C)cc3c2s1  7.57%
45. O=C(CCc1ccccc1Cl)Nc1ccc(S(=O)(=O)Nc2nccs2)cc1  8.82%
46. COc1ccc2c3c(n(C)c2c1)[C@H](CO)NCC31CCN(C(=O)Nc2ccccc2F)CC1  9.22%
47. CCC(=O)N1CC(=O)N2[C@@H](CO)[C@@H](c3ccc(C#CC4CCCC4)cc3)[C@@H]2C1  9.48%
48. COc1cc2[nH]c(=S)n(Cc3ccc(F)cc3)c(=O)c2cc1OC  11.2%
49. O=C(NC[C@@H]1[C@@H](c2ccccc2)[C@H](CO)N1C(=O)C1CCC1)NC1CCCC1  14.7%
50. COc1ccc(-c2nc3c(s2)CCc2onc(-c4ccc(Br)cc4)c2-3)cc1  24.2%

In the case of `CN(c1ccc2nc3ccccc3c(=O)n2n1)C1CCCCC1`, the inhibition is reported as 84.9% (active).
In the case of `COc1ccc(-c2nc3c(s2)CCc2onc(-c4ccc(OC)cc4)c2-3)cc1`, the inhibition is reported as 65.6% (active).
In the case of `CCC(=O)N1CC(=O)N2[C@@H](CO)[C@H](c3ccc(C#CC4CCCC4)cc3)[C@@H]2C1`, the inhibition is reported as 56.6% (active).
With `CCCC(=O)Nc1nc2ccc(NC(=O)c3c(F)c(F)c(OC)c(F)c3F)cc2s1` the inhibition was 57.7% (active).
With `C=CCOc1ccc(/C=C2\SC(=S)N(CCC(=O)O)C2=O)cc1` the inhibition was 78.5% (active).
With `Cc1ccc(CCC(=O)Nc2ncc(Cc3cc(Cl)ccc3Cl)s2)o1` the inhibition was 54% (active).
In the case of `Cc1cccc(-n2ncc(Cl)c(Cl)c2=O)c1`, the inhibition is reported as 79.8% (active).
With `Cc1cccc(N(C)C(=O)c2cc3c(=O)[nH]c4ccc(C)cc4c3s2)c1` the inhibition was 65% (active).
With `CCC(C)Cn1c(O)cc2nn(-c3nc4ccccc4s3)c(=O)c-2c1C` (stereo not given) the inhibition was 64.5% (active).
With `CCOc1cc2[nH]c(=S)n(Cc3ccc(C(=O)N4CCN(C)CC4)cc3)c(=O)c2cc1OCC` the inhibition was 67.5% (active).

Source: PubChem BioAssay AID651661 (Broad Institute, 2012)
